40 molecules from PubChem BioAssay (EPA / NIEHS) can be followed below.

Calls of active or inactive are those of the source. Rule for the calls: active = hit-call score of the fitted dose curve at least 0.9, where 1 is the maximum; inactive = score below 0.9.

As a reminder, the AC50 is the concentration at which the activity in the assay is half-maximal.

The test can be described thus: ATG_NRF2_ARE_CIS: Attagene CIS-FACTORIAL HepG2 Assay for human Nuclear Factor Erythroid 2 Related Factor 2 (NFR2) response to Antioxidant Response Elements (ARE) (AID 2282992). Particulars: HepG2 Attagene ARE/NRF2 reporter, transcription factor activity; actives raise or lower the signal. As for the experimental part:
ATG_CIS is a cell-based, multiplexed-readout assay that uses HepG2, a human liver cell line, with measurements taken at 24 hours after chemical dosing in a 24-well plate.ATG_NRF2_ARE_CIS is one of 52 assay component(s) measured or calculated from the ATG_CIS assay. It is designed to make measurements of mRNA induction, a form of inducible reporter, as detected with fluorescence intensity signals by Reverse transcription polymerase chain reaction (RT-PCR) and Capillary electrophoresis technology.Data from the assay component ATG_NRF2_ARE_CIS was analyzed into 1 assay endpoint. This assay endpoint, ATG_NRF2_ARE_CIS, was analyzed with bidirectional fitting relative to DMSO as the negative control and baseline of activity. Using a type of inducible reporter, measures of mRNA for gain or loss-of-signal activity can be used to understand the reporter gene at the transcription factor-level as they relate to the gene NFE2L2. Furthermore, this assay endpoint can be referred to as a primary readout, because this assay has produced multiple assay endpoints where this one serves a reporter gene function. To generalize the intended target to other relatable targets, this assay endpoint is annotated to the dna binding intended target family, where the subfamily is basic leucine zipper.
Human liver HepG2 cells are transiently transfected with multiple reporter transcription units (MRTUs) in 6-well plates using FuGene 6 reagent (Roche; 3 ml FuGene/1 mg DNA). The MRTU constructs are regulated by a cis-regulating element (promoter). […] A major difference between the CIS and TRANS system is that in CIS activities of endogenous TFs are measured, whereas the TRANS assay evaluates changes in activities of exogenous, chimeric NR-Gal4 proteins. […] At the end of 24 hour incubation, total RNA was isolated using TriZol reagent (Invitrogen). The isolated RNA is then reverse-transcribed using oligo(dT) primer and Mo-MLV reverse transcriptase (Invitrogen) with DNAse I (Ambion) treatment for 30 min. The one-tenth of the produced cDNA was amplified by PCR using Taq DNA polymerase (Invitrogen) and two reporter sequence-specific primers. The PCR products were fluorescently labeled by primer extension with 6-arboxyfluorescein (6-FAM) 5'-labeled reporter sequence-specific primer (2 min at 95 C, 20 s at 68 C and 10 min at 72 C) and these products were digested with 5U of HpaI (New England Biolabs) for 2h at 37 C. The fragments were purified using Qiaquick PCR columns (Qiagen), analyzed on an ABI 3130xL genetic analyzer (Applied Biosystems) with peak positions identified by using a set of X-rhodamine (ROX)-labeled MapMarker1000 molecular weight standards (BioVentures). The raw capillary electrophoresis data was processed using Attagraph software (Attagene).
As for `CCOc1ccc(N)c([N+](=O)[O-])c1`, the outcome was inactive.

Take `CCCCCCCC(C)=O`: the call was inactive.

In the case of `C=C(C)[C@@H]1CCC2=CCC[C@@H](C)[C@]2(C)C1`, the AC50 was 87.3 µM (active).

On to `O=c1c2ccccc2nnn1CCl`, for which the call was inactive.

Consider `Cc1cc(C)c(C(=O)O)c(C)c1`, for which the result was inactive.

In the case of `CO[Si](OC)(OC)c1ccccc1`, the result was inactive.

As for `O=[N+]([O-])c1ccc(CO)cc1`, the call was inactive.

On to `CCCCCCCCCCCCCCCC[N+](C)(C)CC`, for which the molecule was classed as inactive.

For `Cc1ccc2oc(=O)ccc2c1`, the AC50 was 58.4 µM (active).

`CC(C)(C)C(=O)C=Cc1ccc(Cl)cc1`: the molecule was called inactive.

For `CCCCCCCCCCCCCOP(=O)(O)O`, the result was inactive.

`C[Si](C)(C)O[Si](O)(O)O`: the call was inactive.

As for `CCCCCCOC(=O)C(C)CC` (stereo not given), the result was inactive.

As to `CC(C)=CC1CC(C)CCO1` (stereo not given), the call was inactive.

Regarding `CCOC(=O)c1ccccc1C(=C1C=C(Br)C(=O)C(Br)=C1)c1cc(Br)c(O)c(Br)c1`, the result was inactive.

In the case of `O=C(c1ccccc1)C1CCC1`, the molecule was classed as inactive.

On to `Cc1ccc(N/N=c2\c(=O)cc/c(=N/Nc3ccc(S(=O)(=O)O)cc3)c2=O)c(C)c1`, for which the call was inactive.

In the case of `C[C@]12C=CC(=O)C=C1CC[C@@H]1[C@@H]2[C@@H](O)C[C@@]2(C)[C@H]1CC[C@]2(O)C(=O)CO`, the call was inactive.

In the case of `Cc1ccccc1C`, the result was inactive.

`Cn1c(=O)[nH]c2ncn(C)c2c1=O`: the call was inactive.

For `Cc1cccc(C(=O)O)c1`, the molecule was called inactive.

For `Cc1ccc(OC(=O)CC(C)C)cc1`, the molecule was called inactive.

For `O=S(=O)(O)c1ccccc1C=Cc1ccc(-c2ccc(C=Cc3ccccc3S(=O)(=O)O)cc2)cc1`, the molecule was called inactive.

Consider `O=C(/C=C/C=C/c1ccc2c(c1)OCO2)N1CCCCC1`, for which the AC50 was 47.4 µM (active).

`CNC(=S)NN`: the call was inactive.

With `Cc1ccc(C2OC[C@@H]3OC(c4ccc(C)cc4)O[C@H]([C@H](O)CO)[C@@H]3O2)cc1` (stereo not given in full), the concentration at half-maximal activity (AC50) was 100 µM (active).

Turning to `CCCCCCCC/C=C\CCCCCCCC(=O)O`, the AC50 is 100 µM (active).

Turning to `NCCCN1CCN(CCCN)CC1`, the AC50 was 81.2 µM (active).

Consider `COc1cc(C)ccc1C(C)C`, for which the molecule was classed as inactive.

Regarding `CCOC(=O)[C@H](C)O`, the half-maximal activity concentration (AC50) is 26.7 µM (active).

On to `NC(=O)c1ccccc1O`, for which the result was inactive.

For `[Cl][In]([Cl])[Cl]`, the AC50 is 17.6 µM (active).

For the molecule `Nc1ccc(N=Nc2ccccc2)c(N)n1`, the AC50 is 15.3 µM (active).

In the case of `CN(C)c1ccc(N=Nc2ccccc2C(=O)O)cc1`, the concentration at half-maximal activity (AC50) is 4.76 µM (active).

As for `CCCCCC/C=C\CCCCCCCC(=O)O`, the AC50 was 26.5 µM (active).

Consider `C=CCOc1c(Br)cc(Br)cc1Br`, for which the outcome was inactive.

Turning to `CCC(C)OC(=O)c1ccc(O)cc1` (stereo not given), the AC50 was 100 µM (active).

On to `Cc1c(C)c([N+](=O)[O-])c(C(C)(C)C)c([N+](=O)[O-])c1C`, for which the molecule was called inactive.

Turning to `COC(F)(F)C(F)(C(F)(F)F)C(F)(F)F`, the outcome was inactive.

As to `O=S(=O)(O)c1ccc2cc(O)c(S(=O)(=O)O)cc2c1`, the AC50 is 46.6 µM (active).
